High-throughput results from PubChem.
Shown are actives, neighbours in structure and some others; about 1.6% of the full set was active somewhere.
NALP1 yeast inh = NALP1 inhibition; S. cerevisiae NALP1/ASC/caspase-1 growth, X-gal OD620, 72 h; inhibition, % at 10 µM; 280,000 tested, 0.61% active; in the data active means inhibition mostly above about 24%, no sharp cut-off; inactive means mostly below about 32%
V-ATPase pH = yeast V-ATPase proton transport regulation by pHLuorin | S. cerevisiae, pHLuorin cytosolic pH fluorescence | response, % at 10 µM | 350,000 tested, 0.37% active | AID 504577; in the data active means response mostly above about 7.3%, no sharp cut-off; inactive means mostly below about 5.4%; further: actives read high
Rce1 inhib = yeast Ras-converting enzyme inhibition; Q03530; 290,000 tested, 0.27% active; calls only; AID 2563; yeast membranes, quenched prenylated peptide cleavage fluorescence;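 active means fall in fluorescence gain of 50% or more versus controls, with final raw signal at or below 3038400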;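 further: plate controls were neutral control wells for no effect and wells lacking membranes for full effect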
Target sequence (Q03530 whole entry, looked up): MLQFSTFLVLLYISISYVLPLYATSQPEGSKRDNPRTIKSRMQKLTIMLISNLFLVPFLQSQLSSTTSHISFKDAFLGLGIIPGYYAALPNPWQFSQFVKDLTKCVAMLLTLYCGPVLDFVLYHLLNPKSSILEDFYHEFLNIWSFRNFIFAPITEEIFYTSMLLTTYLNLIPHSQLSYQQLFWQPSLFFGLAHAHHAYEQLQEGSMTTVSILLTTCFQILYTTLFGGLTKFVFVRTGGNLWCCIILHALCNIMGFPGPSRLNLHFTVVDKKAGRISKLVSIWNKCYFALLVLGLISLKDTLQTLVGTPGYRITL
Yeast superoxide = lowers age-related superoxide in aged yeast cells | S. cerevisiae aged cells, superoxide DHE fluorescence; active compounds read low | superoxide response (% of plate mean), % at 10 µM | 330,000 tested, 0.18% active;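 active means superoxide response under a set limit, about three screen SD below normal, cut at about 65% in these data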;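 further: yeast aged for seven days with compound at 30 °C before DHE staining; 100% = average MFI of all compound-treated wells on the plate with controls excluded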
NALP3 yeast inh = inhibitors of NALP3 inflammasome in yeast; Yeast reconstituted NLRP3/ASC/caspase-1, beta-gal luminescence, 24 h; inhibition, % at 10 µM; 330,000 tested, 0.39% active; AID 2825;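 active means inhibition of 50% or more; inactive means inhibition below 50%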;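 further: plate controls were induced DMSO wells for no effect and uninduced yeast grown without galactose for full effect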
PERK inh = inhibitors of human PERK kinase; Q9NZJ5; CHO PERK-DD fusion, SEAP luminescence translation reporter; inhibition, % at 5.6 µM; 220,000 tested, 0.17% active; AID 1416;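 active means inhibition above the mean inhibition of all tested compounds plus 3 SD, set separately per screening campaign, cut at about 2.9% in these data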;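 further: PERK kinase domain activated by AP20187 dimerizer at 100 nM; 0% = DMSO with dimerizer and 100% = rapamycin at 8.4 µM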
CR mimetic CP = yeast aging superoxide inhibition, cherry pick confirmation | shares compounds with Yeast superoxide | S. cerevisiae aging, superoxide DHE fluorescence; active compounds read low | superoxide response (% of plate), % at 10 µM | 850 tested, 1% active;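 active means superoxide signal below 65% of the plate average of sample wells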;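 further: cells aged with compound for 7 days at 30 degrees C before staining; 100% equals mean DHE fluorescence of all compound wells on the plate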
DHE fluor count = compound alters DHE oxidation or fluorescence in yeast; S. cerevisiae BY4741, flow cytometry; active compounds read low; fluorescence response, % at 10 µM; AID 435000; 850 tested, under 10 active; shares compounds with Yeast superoxide;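 active means fluorescence response below 15%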;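 further: percent of the mean fluorescence averaged over all compound wells on the plate; lower means stronger quenching of DHE signal or ROS scavenging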
Active calls of the source: *; i = inactive; . = no result shown.

SMILES	NALP1 yeast inh	V-ATPase pH	Rce1 inhib	Yeast superoxide	NALP3 yeast inh	PERK inh	CR mimetic CP	DHE fluor count
CCN(CC)C(=O)CCCOc1ccc(Cl)cc1Cl	16	0	i	97	19	1	.	.
COc1ccc(CCN=C(N)NS(=O)(=O)c2ccc(C)c(C)c2)cc1OC	9	-3	i	98	1	.	.	.
O=C(NCc1ccccc1F)C12CC3CC(CC(C3)C1)C2	.	8	i	104	15	.	.	.
CC(=O)Nc1ccc(NC(=O)C(C)n2nc([N+](=O)[O-])c(Br)c2C)cc1 (stereo unspecified)	12	0	i	96	31	0	.	.
S=C(NCCc1ccccc1)NCc1cccc(Cl)c1	-2	1	i	109	12	.	.	.
CC(=O)c1ccc2c(c1)CC1(C2)Cc2cc3c(cc2C1)C(=O)CC3 (stereo unspecified)	.	3	.	.	.	.	.	.
Cc1nn(-c2nnc(NCc3ccccc3)nn2)c(C)c1Br	23	1	i	63*	29	0	85	92
CSc1ncnc2c1ncn2CCCN1CCN(Cc2cccc3ccccc23)CC1	.	1	.	.	.	.	.	.
COc1ccc(OCCNC(=O)c2ccccc2Cl)cc1	18	2	i	64*	25	.	96	93
O=c1c2cc([N+](=O)[O-])ccc2sn1-c1ccccc1	.	-1	.	.	.	.	.	.
CC1(C)CC(Cc2ccc(Cl)nc2)N(C(=O)OC(C)(C)C)C1 (stereo unspecified)	.	0	.	.	.	.	.	.
CCOc1ccc(OCC(=O)c2c(O)c3ccccc3oc2=O)cc1	-5	-2	.	92	10	2	.	.
O=C(NCc1ccccc1OC(F)(F)F)C1CCC(=O)N(CCCN2CCOCC2)C1 (stereo unspecified)	.	-1	.	.	.	.	.	.
C[C@H]1Cn2cnc(C(=O)Nc3cccc(Cl)c3)c2C(=O)N1	.	0	.	.	.	.	.	.
Cc1onc(-c2ccccc2)c1C(=O)OCC(=O)Nc1ccccc1Cl	.	2	.	.	.	.	.	.
O=[N+]([O-])c1ccc(N2CCN(Cc3ccccc3)CC2)c2c1no[n+]2[O-]	.	0	.	.	.	.	.	.
CCOCc1[nH]c(=S)[nH]c(=O)c1Cc1ccc(OCC)cc1	-8	2	i	93	0	1	.	.
COC(=O)c1ccc(Nc2nnc(-c3ccc(C)c(S(=O)(=O)NCC4CCCO4)c3)c3ccccc23)cc1 (stereo unspecified)	16	-1	i	95	7	1	87	92
N#CCSc1nnc(-c2c[nH]c3ccccc23)o1	12	2	i	100	8	.	.	.
O=C(CC(=O)c1ccccc1)CC(O)(C=Cc1ccccc1)c1ccccc1 (stereo unspecified)	.	-4	.	.	.	.	.	.
Cc1nc(SC(C)C(=O)Nc2c(C)n(C)n(-c3ccccc3)c2=O)nc(C)c1C (stereo unspecified)	.	2	.	102	1	.	.	.
O=C(C[C@H]1C(=O)N(CCc2ccccc2)C[C@@H]1c1ccccc1)Nc1ccccc1	.	1	.	.	.	.	.	.
O=C(NCc1ccc(Cl)cc1)C1CCCN(c2cnccn2)C1 (stereo unspecified)	14	-4	i	65*	-3	.	112	112
O=C(CN1CCN(c2ccccn2)CC1)Nc1ccc(F)cc1F	12	1	i	90	11	.	91	100
COc1ccc(CC(=O)N(Cc2ccccc2)c2cccc(C)c2)cc1OC	-1	-1	i	64*	8	.	98	90
SMILES	NALP1 yeast inh	V-ATPase pH	Rce1 inhib	Yeast superoxide	NALP3 yeast inh	PERK inh	CR mimetic CP	DHE fluor count
CC1=CC2=NC(=O)CC(C)(C(=O)N(CC(=O)NC3CCCC3)Cc3ccc(Cl)cc3)N2C=C1 (stereo unspecified)	7	-1	i	100	4	.	.	.
Cc1ccccc1Cn1cc(NC(=O)c2noc3c2CC(C(C)(C)C)CC3)cn1 (stereo unspecified)	3	-2	i	65*	15	-1	121	99
O=C(NCc1ccco1)c1ccc2c(c1)N(Cc1ccccc1)CCS2	16	5	i	88	-1	0	.	.
CC(C)C(=O)Nc1nnc(-c2ccccc2)o1	1	-1	i	110	17	1	.	.
Cc1noc(C)c1NC(=O)N(C)C[C@@H]1Oc2ncc(Br)cc2C(=O)N([C@@H](C)CO)C[C@@H]1C	.	0	.	.	.	.	.	.
CC1=C2C3OC(=O)C(C)C3CCC2(C)C=C(Br)C1=O (stereo unspecified)	.	-1	.	.	.	.	.	.
O=C(Cn1nc(Br)nc1Br)c1ccccc1	5	0	i	57*	5	.	102	101
CCOc1ccc(NC(=S)Nc2cccc3cnccc23)cc1	1	-1	i	85	15	0	.	.
CCOc1ccc(NS(=O)(=O)c2ccc(SC)cc2)cc1	12	4	i	100	24	0	.	.
CCCCn1c(N)c(N(CCOC)C(=O)c2oc3c(Cl)cccc3c2C)c(=O)[nH]c1=O	.	-2	.	.	.	.	.	.
O=C(COC(=O)COc1ccccc1Cl)Nc1ccccc1OC(F)F	1	0	i	110	-2	0	.	.
CC1(c2nnc(-c3ccc(F)cc3)o2)CC(c2cccc(Cl)c2)=NO1 (stereo unspecified)	-8	-3	i	95	12	.	.	.
COc1ccc(-c2sc3cc4c(cc3c2C#CCO)OCO4)cc1	.	-4	.	63*	21	.	103	92
C=CCOc1ccc(/C=C/C(=O)OCC(=O)N2CCN(C(C)=O)CC2)cc1	.	0	.	104	14	.	.	.
OCCN(CC#CC(O)(c1ccccc1)C1CCCCC1)CCO (stereo unspecified)	8	-3	i	94	3	.	.	.
COc1ccc(/C=N/NC(=O)c2cccnc2)cc1	34	4	i	54*	14	.	95	99
COc1ccccc1N1CCN(S(=O)(=O)c2cn(C)cn2)CC1	29	3	i	65*	7	.	93	103
O=C(NCc1nnnn1-c1ccc(F)cc1)C(=O)c1c[nH]c2ccccc12	.	2	.	.	.	.	.	.
COc1cc(CNC(C)(C)CO)cc(Br)c1OCc1ccc(Cl)cc1	30	-2	i	102	-15	-1	.	.
CC(C)CCN1CCN(Cc2ccc(Oc3ncccn3)cc2)CC1CCO (stereo unspecified)	-7	1	i	108	-2	0	.	.
CCN(CC)C(=O)C1=C(C)N(CCCOC)C(=O)C(CC(=O)NCCc2ccccn2)C1 (stereo unspecified)	.	-1	.	.	.	.	.	.
CCN(CC)S(=O)(=O)c1cc(NC(=O)CN2CCN(c3ccccn3)CC2)ccc1C	13	-2	i	100	20	0	97	100
COc1cc(OC)c(C(=O)Nc2cc(S(=O)(=O)N3CCOCC3)ccc2N2CCOCC2)cc1OC	.	2	.	.	.	.	.	.
COCCNC(=O)C[C@@H]1C[C@H]2c3cc(NC(=O)Nc4ccc(F)cc4)ccc3O[C@H]2[C@H](CO)O1	.	1	.	.	.	.	.	.
